This passage reports RAM network inhibition results from PubChem BioAssay.

A number with no mark means an inactive call.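 Rule for the calls: active = RAM network inhibition above 8.4% in each of two replicates, 3 SD over the compound average; inconclusive = above 8.4% inhibition in only one replicate; inactive = 8.4% inhibition or less in each replicate.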

This test is described as follows: RAM signaling pathway blockade in yeast – S. cerevisiae, Pdr1DBD-CYC8 efflux-inhibited sensitized strain, primary screen (AID 1298).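 Note: 0% = DMSO untreated cells without growth and 100% = 10 µM 1-NA-PP1 full growth; higher means more yeast growth rescued from 5-FOA killing.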 Particulars: S. cerevisiae cbk1-as DSE1-URA3 strain, 5-FOA growth OD615, 2 d; at 50 µM; hits give high values.
Take `CN(C)c1ccc(NC(=O)Cn2cc3c(n2)CCCC3)cc1`: the RAM network inhibition is 1.84%.
On to `CCOC(=O)c1cc(NC(=O)SCC(=O)O)c(C)nc1C`, for which the RAM network inhibition is 0.38%.
On to `Cc1nc2ccccc2c2oc(C(=O)NCC3COc4ccccc4O3)cc12` (centres undefined), for which the RAM network inhibition was 3.41%.
As for `O=C(CS(=O)(=O)c1cn(Cc2ccc(F)cc2)c2ccccc12)N1CCCCC1`, the RAM network inhibition was 5%.
The result for `Cc1ccc(C2c3c(oc4ccccc4c3=O)C(=O)N2c2nnc(C(C)C)s2)o1` (centres undefined) reads 1.85%; that for `Cc1cc(C)c2c(=O)n(CC(=O)NCCCN3CCN(c4ccccc4F)CC3)sc2n1`, 5%; that for `COc1ccccc1S(=O)(=O)Cc1ccc(C(=O)NCCN2CCCCCC2)o1`, 7.66%.
The result for `COc1ccc(C2C(C(=O)Nc3cccnc3)=C(C)Nc3nc(-c4cccs4)nn32)cc1OC` (centres undefined) reads -1.11%; that for `Cc1cc(=O)oc2cc(OCC#N)ccc12`, 3.55%.
The result for `CC1=C(C(N)=O)C(c2ccccn2)n2nc(SCc3ccccc3)nc2N1` (centres undefined) reads 2.59%.
In the case of `OC1(c2cccc(C(F)(F)F)c2)CCN(c2ccc(-c3ccccc3)nn2)CC1`, the RAM network inhibition is 5.46%.
In the case of `CCOC(=O)CSC1=C(C#N)C(c2ccc(C)o2)CC(=O)N1` (centres undefined), the RAM network inhibition was 0.15%.
The result for `O=C(Nc1nc2c(s1)CCCC2)C1COc2ccccc2O1` (centres undefined) reads 0.16%.
`Cc1ccccc1Cn1nc(C)c(NC(=O)c2noc3c2CCc2ccccc2-3)c1C`: the RAM network inhibition was 6.54%.
The result for `O=C(C1CC1)N1CCc2cc(Br)cc(S(=O)(=O)N3CCOCC3)c21` reads 2.33%; that for `C/C=C/COC(=O)c1[nH]c2c(c1C)C(=O)CC(c1ccco1)C2` (centres undefined), 0.51%; that for `Cc1ccc2nc(NC(=O)Cn3cc4c(n3)CCCCC4)sc2c1`, 3.93%.
`Cn1c(=O)oc2cc(S(=O)(=O)N3CCN(c4ccccn4)CC3)ccc21`: the RAM network inhibition is 5.16%.
In the case of `Cc1cccc(N(CC(=O)N2CCCC2)S(=O)(=O)c2ccccc2)c1C`, the RAM network inhibition was 3.22%.
The result for `CC(Sc1n[nH]c(=O)[nH]c1=O)C(=O)OCc1ccccc1` (centres undefined) reads 5.73%; that for `O=C(Nc1ccncc1)c1cc2ccccc2o1`, 4.22%; that for `CCOc1ccccc1NC(=O)C1CCCN(S(=O)(=O)c2cccc3cccnc23)C1` (centres undefined), 4.95%.
The result for `O=C(Nc1nc(-c2ccncc2)cs1)C1COc2ccccc2O1` (centres undefined) reads 7.12%; that for `CC(C)C(CO)NC(=O)CC(=O)NC(CO)C(C)C` (centres undefined), 6.33%.
As to `C(=N\n1cnnc1)/c1cccc(OCCOc2ccccc2)c1`, the RAM network inhibition is 0.17%.
The result for `C/C=C/COC(=O)c1[nH]c2c(c1C)C(=O)CC(c1ccc(N(C)C)cc1)C2` (centres undefined) reads 4.88%; that for `Cc1ccc(C)c(N2CCN(CCCNC(=O)Cn3cc4c(n3)CCC(C)C4)CC2)c1` (centres undefined), 0.11%.
The result for `CCOC(=O)c1ccc(N=c2sc(C(=O)OC)cc(=O)n2Cc2ccco2)cc1` reads 7.3%; that for `Cc1ccccc1-c1nc(CN2CCC(C(=O)NC3CCN(Cc4ccccc4)CC3)CC2)c(C)o1`, 1.75%; that for `CC(=O)n1cc(-c2ccncc2)c2ccccc21`, 0.27%.
Turning to `C/C=C/CSc1nc2c(c(=O)[nH]c(=O)n2C)n1Cc1ccc(C)cc1`, the RAM network inhibition was 2.77%.
The result for `O=C(NCCN1C(=O)C2C3C=CC(C3)C2C1=O)Nc1ccccn1` (centres undefined) reads 3.24%.
Take `CC1CCCCN1S(=O)(=O)c1ccc(NC(=O)c2cccs2)cc1` (centres undefined): the RAM network inhibition was 0.93%.
For `CCOc1ccc(N(CC(=O)Nc2cccc(OC)c2)S(=O)(=O)c2c(C)noc2C)cc1`, the RAM network inhibition is 4.24%.
The result for `CCOC(=O)N1CCN(C(=O)CN(C2CCCCC2)S(=O)(=O)c2ccc(F)cc2)CC1` reads 6.62%; that for `COc1cccc(-c2nc(CS(=O)(=O)CC(=O)Nc3cc(C)ccc3C)c(C)o2)c1`, 0.99%; that for `Cc1cc(=O)oc2c1ccc1oc(/C(=N/O)c3ccccc3)c(C)c12`, 9.44%.
For `Cc1cc(/C=N/n2cnnc2)c(C)n1-c1cccc(Cl)c1`, the RAM network inhibition was 2.81%.
The result for `Cc1cc(C)c2c(=O)n(CC(=O)NCCCN3CCOCC3)sc2n1` reads 3.11%.
